The values that follow come from the supplement of paper PMC6555819.

This assay has as its system VDR:RXRa (NR concentration 270 nM, RXRa partner concentration 90 nM). In words: PBM binding z-score (relative to random genomic background probes); higher = stronger binding; sequences stand for … in GC…GCGATTGACAGCGTAGAATGAAGG
On the procedure:
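Protein-binding microarray (Agilent 4x180K custom design, double-stranded 60-nt probes: 5' GC cap, 34-nt variable region, 24-nt constant primer region; full probe sequence given). Purified or IVT nuclear receptor:RXRα heterodimers (3:1 NR:RXRα, mostly 270:90 nM) or homodimers were incubated for 1 h in PBS with 2% milk and no ligand, then detected with Alexa488 antibodies. Fluorescence from o1-orientation probes (~5 replicates averaged) was converted to z-scores against 500 random hg19 background probes. Variable regions are seed direct-repeat (DR0–DR5) sites, all their single-nucleotide variants and half-site ablations.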
In the case of TCATATAGGTAAAACAGGTGAAAGTCGGCATCTA, the PBM binding z-score was found to be 1.17.

Sequence GCTAGCAGGCCATTTGGGTCACGCAATGACGGGC registered a PBM binding z-score of 1.61.

ACAGACAGGTGAGTGATGGTAACTCAGCTGGACG showed a PBM binding z-score of -0.122.

CAAACTAGGTCACCGAGGTCAAAGTCCGTGCGTA registered a PBM binding z-score of 8.34.

Regarding CCTACTGGGCCAAAAAGGACATTGATGCCGATAA, the PBM binding z-score was 0.106.

TCGAGTAGGCTACCAATGGGGCATTCAGCTTTCT showed a PBM binding z-score of -0.442.

TCTGCTAGGTCAGTTGGTCGGCTAACGAGCTGCC: the PBM binding z-score was 0.0498.

On to ATCTCTAGGTAAAACTCAGTTCAGTGAAGAACGC, for which the PBM binding z-score was determined as 1.5.

GGAACGAGGGCATTCGAATTGATAGCATGGCGAT came in with a PBM binding z-score of 1.13.

Turning to AGAATGAGGATAAGATCAGGGAAACAGAATACAT, the PBM binding z-score was -0.0497.

Sequence TCATATAGGTTAACAGGTGAAAGTCCGTAAGTTA showed a PBM binding z-score of 2.04.

In turn, GCTGCTAGGTCAACTGATGGGCAGCTAAAGCTCG came in with a PBM binding z-score of 1.09.

AGTCAAAGTTCAGGGCGAGGTAACGTAAAGCACG registered a PBM binding z-score of 3.27.

TCTATCAGTTGATTAGGGCAACCGAAACAGCGGA came in with a PBM binding z-score of 0.419.

In the case of ATATGTAAGTTACATCCGGGTCATTCAGGCTATG, the PBM binding z-score was found to be 3.56.

Regarding TCGAGTAGATTAGGGGCATTCAGAATGGCGTCGA, the PBM binding z-score was found to be 0.295.

TCATATAGGAAAAAGGTGAAAGTCGGTGTGGTAA registered a PBM binding z-score of 1.21.

Turning to CTACCAAGGTGAACAAGGTCGTTGTTTACTATTC, the PBM binding z-score is 6.2.

Sequence TCAGACCGGTGAAGGTAACTCAGGTACGCAGTCG had a PBM binding z-score of 0.501.

Sequence ATCTTTAGGTAACCAAGTTCAGTGAATGCCGAAC showed a PBM binding z-score of 4.36.

The sequence GTACCAAGGTGAATAGGCCGTTGATGAGTAGGCG registered a PBM binding z-score of -0.0408.

The sequence GCAGACAGGTGAAACGCTGGTAACTCAGGGTGGC gave a PBM binding z-score of -0.466.

As for CCTAGTTGGCCAGGAGGTCACACACCGGATATGA, the PBM binding z-score was determined as 3.63.

With TCTTGTAGAACAACAGGAGGTTAAGAAAGATCGA, the PBM binding z-score worked out at 0.492.

GCATATAGGTAATACAAGGTGAAAGTACGATTGT returned a PBM binding z-score of 0.62.

In turn, TTACCAAGGTGAGCTGAGGTCGATGATCCAACTC had a PBM binding z-score of 2.51.

Take CCGACTGGGGAATAAGGTTACCATAAGCCAGCCC: the PBM binding z-score was found to be 0.185.

CCGACTGTGGCAGAAAGGTTACCATACCATCCGG gave a PBM binding z-score of 0.378.

Take GGAACGAGGGCAAAGTTGATTGCATCTGTCGACG: the PBM binding z-score turned out to be 1.34.

ATATGTAGGTTACATCCTGGTCATTCAGGCTATG yielded a PBM binding z-score of 0.956.

Sequence TAGCCTAGGTCATGGGCTAGTATACCACGCGAAC registered a PBM binding z-score of 1.72.

Take TCTCGGAGGCCACGAAGGTCAGAGCTTTCCAGAG: the PBM binding z-score was 3.69.

For CCTTACGGGTCACGAGGTTACAGCACGACGAGCG, the PBM binding z-score came out at 5.28.

As to AGAACGAGGGCAATTAGTTGATAGCACGGGTGGC, the PBM binding z-score came to 1.13.

Regarding CGTCCAAGGTCAAGGCTAGGTCAGTGAAAGCATT, the PBM binding z-score is 5.06.

Sequence TCTTGTAGATCAAGCAGATTAAGAAAGCCTGAGT displayed a PBM binding z-score of 0.437.

Take ATGGAAAGGTCGAAGGTGAGTATACCCACCCGAA: the PBM binding z-score came to 2.81.

In turn, TTACCAAGGTGAGCTGAGGTCGGTGATCCAACTC returned a PBM binding z-score of 1.26.

The sequence GCCGCTAGGTCAGGTTGGTCAGCTAACGGGTACG yielded a PBM binding z-score of 0.54.

With ACTATCAGGCCAAGTTTGGGTCACTCAAACAAAG, the PBM binding z-score was 1.01.
